The values below come from PubChem BioAssay AID2289 (National Center for Advancing Translational Sciences (NCATS), 2010).

“And” between values parts separate entries of the source, which are not always exact repeats. Equal entries are not always repeated. The campaign covered roughly 340,000 compounds. About 3,300 (0.97%) were called active. Roughly 9% stayed inconclusive and do not appear here. Calls come from the whole dose curve; as a rule, active = well fitted inhibition curve with a large enough effect; inconclusive = small, poorly fitted or top-dose-only effect, or effect the other way; inactive = flat fitted curve, though single readings scatter. The list shows a part of the results.
Potency is the fitted concentration of half-maximal effect.

The assay can be described thus: qHTS Assay for Modulators of miRNAs and/or Inhibitors of miR-21. Note: nearly all actives have a fitted effect of over 55% in size. The conditions noted are these: HeLa miR-21-FLuc reporter, luciferase luminescence, 48 h; actives lower the signal. An excerpt:
MLSCN Grant: 1 R21 NS059478-01 Assay Provider: Qihong Huang, The Wistar Institute NCGC Assay Overview: MicroRNAs (miRNAs) are endogenously encoded small (~20-25 nucleotides), nonprotein-coding RNAs that are involved in post-transcriptional repression of target messenger RNAs (mRNAs) (Le and Hannon, 2004). Estimated to be involved in the regulation of 30% of all protein-coding mRNAs (Filipowicz et al., 2008), miRNAs play a significant role in many biological processes including cellular differentiation and tissue development (Ghildiyal and Zamore, 2009).
NCGC Assay Protocol Summary: Reagents: HeLa cells stably expressing firefly luciferase (FLuc) under the control of a CMV promoter (upstream) and a miR-21 binding sequence directly downstream of the gene. These cells endogenously express miR-21. Control compounds used were compound C3 (provided by collaborator), N6-phenyladenosine (MP Biomedicals, 0215379625), and DMSO. Assay Summary: 6uL of HeLa miR-21-FLuc cells in assay buffer (DMEM, Invitrogen #21063-029; 10% FBS, HyClone #SH30071.03) were dispensed at 2000cells/well (3.3 x 10^5 cells/mL) into Greiner solid-white TC-treated 1536-well plates using a Multidrop Combi (Thermo Fisher Scientific). Plates were incubated for one hour at 37 degree Celsius, 95% humidity, 5% CO2. These assay plates were then treated with 23nL of compound or DMSO using a Kalypsys pin tool, which allows for delivery of a 24-point titration of each compound to the assay plate, with a final compound concentration ranging from approximately 40uM to 5pM. Assay plates were then incubated for 48 hours. After incubation, plates were allowed to come to RT for one hour prior to delivery of 3uL of 3X luciferase detection reagent. After a 15 minute incubation to allow for cell lysis, luciferase activity was measured using a ViewLux CCD imager (PerkinElmer), with an average exposure time of 2-12 seconds. Keywords: NIH Roadmap, MLPCN, MLSMR, qHTS, miR-21, microRNA, firefly luciferase, FLuc.
(In general: In qHTS, concentration-response curves come from the screen itself.)
As to `CCCCOC(=O)Nc1ccc2c(C)cc(=O)oc2c1`, the Potency is 1.17 µM (active).

For `COc1ccc(Cl)cc1C(=O)Nc1ccc2oc(-c3ccc(C(C)(C)C)cc3)nc2c1`, the Potency was 4.65 µM (active).

As for `O=C(Nc1ccccc1)OCCOc1ccccc1`, the Potency was 3.69 µM (active).

For the compound `COC(=O)c1ccc(NC(=S)Nc2ccccn2)cc1`, the Potency is 2.07 µM (active).

As for `Cc1ccccc1-c1nnc(-c2ccc(Cl)cc2)o1`, the Potency was 2.07 µM (active).

For the compound `Cc1cc(=O)oc2cc(NC(=O)c3ccccc3Cl)ccc12`, the Potency is 3.69 µM (active).

Turning to `CC(=O)c1sc(Nc2nc3cc4c(cc3s2)OCO4)nc1C`, the Potency was 1.85 µM (active).

Consider `CCN=C1S/C(=C\c2sccc2C)C(=O)N1CC`, for which the Potency is 16.5 µM (active).

For the compound `C/C(=N\Nc1nc2ccccc2s1)c1ccc2c(c1)OCO2`, the Potency is 10.4 µM (active).

Take `Cc1nc2ccc(NC(=O)c3ccco3)cc2s1`: the Potency was 7.36 µM (active).

For `CN(C)c1ccc(CNc2nc(-c3ccco3)nn2S(C)(=O)=O)cc1`, the Potency was 7.36 µM (active).

For the compound `c1ccc(-c2cc(-c3ccccc3)[nH]n2)cc1`, the Potency is 1.65 µM (active).

With `COc1ccc(/C=C2/CCc3ccccc3C2=O)cc1OC`, the Potency is 18.5 µM (active).

As to `COc1cc(SC)ccc1C(=O)NCCOc1ccc(F)cc1`, the Potency is 7.36 µM (active).

On to `CC1CCN(C(=O)c2cc3c(=O)n4ccccc4nc3s2)CC1`, for which the Potency is 14.7 µM (active).

`Cc1ccc2nc(-c3ccc(NC(=S)NC(=O)C(C)C)cc3)sc2c1`: the Potency is 0.927 µM (active).

With `COc1ncccc1-c1nnn(-c2ccc(C)cc2)n1`, the Potency is 1.47 µM (active).

As for `Cc1cc(C(=O)COC(=O)c2ccco2)c(C)n1Cc1ccco1`, the Potency is 4.65 µM (active).

On to `O=C(CNC(=O)c1ccccc1F)N/N=C/c1ccc2c(c1)OCO2`, for which the Potency was 18.5 µM (active).

Take `Cc1ccc(NC(=O)CCOc2ccccc2)cc1`: the Potency is 5.85 µM (active) and 8.26 µM (active).

For `Cc1nc(-c2ccccc2)sc1-c1nnc(C2CC2)o1`, the Potency is 4.65 µM (active).

In the case of `CN(C)c1ccc(/C=N/N=C/c2ccccc2O)cc1`, the Potency is 2.61 µM (active).

For the compound `Cc1nn(C)cc1/C=C/C(=O)c1cccs1`, the Potency is 13.1 µM (active).

For `Cc1cc(C(=O)COC(=O)c2ccc(O)cc2)c(C)n1Cc1ccco1`, the Potency was 1.85 µM (active).

For `COc1ccc(C(=O)NC(=S)Nc2ccccc2F)cc1`, the Potency is 1.04 µM (active).

Consider `Cc1cs/c(=N\N=C\c2ccc(O)cc2)n1Cc1ccco1`, for which the Potency was 11.7 µM (active).

As for `O=C(O)c1cccc(N/N=C/c2cccnc2)c1`, the Potency is 2.93 µM (active).

As to `C/C(=N\NC(=O)c1ccoc1C)c1ccc(Br)s1`, the Potency is 11.7 µM (active).

As for `COc1ccccc1C(=O)Nc1nc2cc3c(cc2s1)OCO3`, the Potency is 0.736 µM (active).

In the case of `Nc1nnc(COc2ccc(Br)cc2Br)s1`, the Potency was 5.21 µM (active).

`COc1ccc(Oc2nnc(C)c3ccccc23)cc1`: the Potency was 4.14 µM (active).

On to `C=C(C)CNC(=O)CCc1nnc(Cc2cccc(C(F)(F)F)c2)o1`, for which the Potency is 11.7 µM (active).

As for `Cc1cc(N2CCN(C)CC2)nc2ccc(NC(=O)Nc3ccccc3)cc12`, the Potency was 7.36 µM (active).

In the case of `COc1ccccc1Nc1ncc2c(n1)CCN(CC(C)C)C2`, the Potency is 6.56 µM (active).

As to `O=C(Cn1cccc1C(=O)c1ccccc1)NCc1ccccc1Cl`, the Potency is 11.7 µM (active).

For `Cc1occc1C(=O)N/N=C/c1ccc(Br)s1`, the Potency was 6.56 µM (active).

`CCN(C(=O)c1cc2ccccc2oc1=O)c1ccccc1`: the Potency is 6.56 µM (active).

Consider `Cc1ccc(NC(=O)c2sc3nc(N)c(C#N)cc3c2N)cc1`, for which the Potency is 5.85 µM (active).

As for `Cc1cccc(NC(=O)c2cc3ccccc3oc2=O)c1`, the Potency is 0.329 µM (active).

In the case of `Cc1ccc(N=c2sc(C)c(C)n2C)cc1`, the Potency was 11.7 µM (active).

`CC(=O)Nc1nnc(COc2ccc(Cl)cc2)s1`: the Potency was 3.29 µM (active).

For `COC(=O)Nc1ccc(OCc2ccccc2)cc1`, the Potency was 5.21 µM (active).

`Nc1nn2cc(-c3ccccc3)nc2c2ccccc12`: the Potency is 0.521 µM (active).

As to `COc1ccc(-c2cc(=Nc3ccc(C(=O)O)cc3)c3cc(C)ccc3o2)cc1`, the Potency was 2.07 µM (active).

`O=S(=O)(Nc1cccc(-c2ccc(N3CCCCCC3)nn2)c1)c1ccc(F)cc1`: the Potency was 13.1 µM (active).

Take `Cc1ccc(OCCn2cnc3c(N)ncnc32)cc1`: the Potency was 16.5 µM (active).

Turning to `C=CCn1c2ccccc2c(=O)c2cc(C#CC3(O)CCCCC3)ccc21`, the Potency is 0.414 µM (active).

In the case of `CCOc1ccc(NC(=O)Cc2ccccc2)cc1`, the Potency is 2.61 µM (active).

Turning to `COc1ccccc1C(=O)N/N=C/c1cnc2ccccc2n1`, the Potency is 11.7 µM (active).

`COc1ccc(NC(=S)N2CCC(c3ccccc3)C2)cc1` (stereo not drawn): the Potency is 1.65 µM (active).

As to `Cc1cc2oc(C(=O)Nc3nonc3C)c(C)c2cc1C`, the Potency is 0.656 µM (active).

With `COc1ccccc1C(=O)COC(=O)c1ccc(N(C)C)cc1`, the Potency is 3.29 µM (active).

Take `COc1ccc(-c2nc(C#N)c(NCC3CCCO3)o2)cc1OC` (stereo not drawn): the Potency was 14.7 µM (active).
